Laboratory results taken from PubChem BioAssay (NCATS).
Records with an inconclusive call do not appear. The source made the active and inactive calls. Calls come from the whole dose curve; as a rule, active = well fitted curve in the direction sought with a large enough effect; inconclusive = small, poorly fitted or top-dose-only effect, or another doubt; inactive = no such curve, though single readings can be large; an effect the other way counts as inactive or inconclusive.

Legend:
[1] = qHTS of pediatric cancer cell lines to identify multiple opportunities for drug repurposing: Confirmatory screen for TC32 cells (AID 1347118);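 note: cells exposed to compound for 48 h before the read; nearly all actives have a fitted effect of over 65% in size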
Procedure, shortened: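 Luminescent ATP read-out (CellTiter-Glo) of metabolically active TC32 cells after 48 h exposure. Concentration-response curves came from 11-point (MIPE, 0.78 nM–46 µM) or 8-point (NPC, 0.59 nM–46 µM) primary titrations; follow-up used 11 points.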

[2] = qHTS of pediatric cancer cell lines to identify multiple opportunities for drug repurposing: Confirmatory screen for MG 63 (6-TG R) cells (AID 1347119); note: nearly all actives have a fitted effect of over 55% in size
Procedure, shortened: (§1)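 Cells (500-1,000/well) rested 5 h, then received compounds for 48 h; metabolically active cells were measured by CellTiter-Glo luminescence. Final concentrations spanned up to 46 µM (MIPE, 11-point) or 0.59 nM-46 µM (NPC, 8-point) in primary screens, 11-point in follow-ups.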

[3] = qHTS of pediatric cancer cell lines to identify multiple opportunities for drug repurposing: Confirmatory screen for control Hh wild type fibroblast cells (AID 1347121); note: nearly all actives have a fitted effect of over 70% in size
Procedure, shortened: as §1

[4] = qHTS of pediatric cancer cell lines to identify multiple opportunities for drug repurposing: Confirmatory screen for Rh18 cells (AID 1347125); note: nearly all actives have a fitted effect of over 55% in size
Procedure, shortened: as §1

[5] = qHTS of pediatric cancer cell lines to identify multiple opportunities for drug repurposing: Confirmatory screen for Saos-2 cells (AID 1347127); note: nearly all actives have a fitted effect of over 60% in size
Procedure, shortened: as §1

[6] = qHTS of pediatric cancer cell lines to identify multiple opportunities for drug repurposing: Confirmatory screen for SK-N-SH cells (AID 1347129);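 note: cells exposed to compound for 48 h before viability read; nearly all actives have a fitted effect of over 60% in size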
Procedure, shortened: as §1

Furin (Homo sapiens) = Furin (Homo sapiens) (UniProt P09958); assay: Furin counterscreen qHTS for Zika virus inhibitors (AID 1347149); note: nearly all actives have a fitted effect of over 70% in size
Sequence of Furin (Homo sapiens) (P09958 whole entry, looked up): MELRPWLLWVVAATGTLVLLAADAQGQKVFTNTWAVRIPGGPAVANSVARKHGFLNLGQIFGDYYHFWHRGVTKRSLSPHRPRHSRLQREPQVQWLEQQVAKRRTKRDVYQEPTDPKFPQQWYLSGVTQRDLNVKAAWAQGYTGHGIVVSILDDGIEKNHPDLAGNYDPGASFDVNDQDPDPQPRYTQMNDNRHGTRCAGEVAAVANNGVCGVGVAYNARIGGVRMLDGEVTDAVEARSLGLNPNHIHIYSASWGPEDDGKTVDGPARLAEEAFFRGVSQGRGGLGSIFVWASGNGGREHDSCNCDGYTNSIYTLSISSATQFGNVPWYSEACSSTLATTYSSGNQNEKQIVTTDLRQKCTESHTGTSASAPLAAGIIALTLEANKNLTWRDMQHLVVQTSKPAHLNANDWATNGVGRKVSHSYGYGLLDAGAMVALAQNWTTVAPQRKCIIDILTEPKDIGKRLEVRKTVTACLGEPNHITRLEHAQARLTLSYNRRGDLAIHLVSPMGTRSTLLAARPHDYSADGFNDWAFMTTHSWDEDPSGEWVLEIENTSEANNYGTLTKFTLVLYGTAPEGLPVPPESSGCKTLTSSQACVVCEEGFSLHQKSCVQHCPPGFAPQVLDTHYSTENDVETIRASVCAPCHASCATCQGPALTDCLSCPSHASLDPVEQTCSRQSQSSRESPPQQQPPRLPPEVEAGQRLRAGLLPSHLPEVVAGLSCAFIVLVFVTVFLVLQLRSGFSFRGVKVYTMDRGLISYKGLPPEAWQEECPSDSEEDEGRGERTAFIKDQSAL
Procedure, shortened: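 Counterscreen measures cleavage of 2 microM BOC-RVRR-AMC, below its ~15 microM Km, by 5 nM full-length human furin at pH 7.0 after a 15-min compound preincubation. Inhibition derives from the 15-min fluorescence increase at 37C.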

[7] = test system: Zika virus NS2B-NS3 protease (linked construct); assay: Confirmatory screen NINDS AMC qHTS for Zika virus inhibitors (AID 1347152); note: nearly all actives have a fitted effect of over 70% in size
Procedure, shortened: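 IC50s from 4-parameter Hill fits of percent inhibition, based on AMC fluorescence gain (340/450 nm) over 15 min with 10 microM Bz-Nle-KRR-AMC. Enzyme: 1 nM linked NS2B-NS3 in Tris-HCl pH 8.0; 15-min compound preincubation.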

[8] = test system: Zika virus NS2B-NS3 protease (unlinked complex); assay: Confirmatory screen GU AMC qHTS for Zika virus inhibitors (AID 1347153);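 note: enzyme at 25 nM with substrate at 10 µM below its Km of 18.3 µM; nearly all actives have a fitted effect of over 70% in size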
Procedure, shortened: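 Compounds were preincubated 15 min at room temperature with 25 nM noncovalent NS2B-NS3 protease at pH 8.0; AMC substrate added at 10 microM and 15-min fluorescence gain (340/450 nm) converted to percent inhibition, fitted 4-parameter.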

[9] = test system: Zika virus NS2B-NS3 protease; assay: Primary screen GU AMC qHTS for Zika virus inhibitors (AID 1347154); note: nearly all actives have a fitted effect of over 70% in size
Procedure, shortened: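 Fluorogenic AMC-substrate cleavage by noncovalent NS2B-NS3 protease complex (25 nM, pH 8.0 Tris buffer with Tween 20) followed for 15 minutes at room temperature (~20% conversion). Percent inhibition from ex340/em450 signal change, fitted by 4-parameter Hill equation.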

[10] = Confirmatory screen GU Rhodamine qHTS for Zika virus inhibitors qHTS (AID 1347157); note: nearly all actives have a fitted effect of over 70% in size
Procedure, shortened: (§2)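 Percent inhibition came from the 15-min rise in Rhodamine110 fluorescence (1.5 microM substrate, ~15% conversion), normalized to no-inhibitor and no-enzyme wells and Hill-fitted. Unlinked protease, 25 nM, pH 8.0 Tris buffer; compounds up to 114 microM, 15-min preincubation.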

[11] = test system: Zika virus NS2B-NS3 protease (unlinked complex); assay: Primary screen GU Rhodamine qHTS for Zika virus inhibitors: Unlinked NS2B-NS3 protease assay (AID 1347159); note: nearly all actives have a fitted effect of over 60% in size
Procedure, shortened: as §2

[12] = qHTS of pediatric cancer cell lines to identify multiple opportunities for drug repurposing: Confirmatory screen for U-2 OS cells (AID 1347122); note: nearly all actives have a fitted effect of over 65% in size
Procedure, shortened: as §1

[13] = qHTS of pediatric cancer cell lines to identify multiple opportunities for drug repurposing: Confirmatory screen for Rh41 cells (AID 1347123);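 note: 48 h compound exposure; nearly all actives have a fitted effect of over 60% in size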
Procedure, shortened: as §1

[14] = qHTS of pediatric cancer cell lines to identify multiple opportunities for drug repurposing: Confirmatory screen for RD cells (AID 1347124);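 note: cells exposed to compound for 48 h before viability readout; nearly all actives have a fitted effect of over 65% in size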
Procedure, shortened: as §1

[15] = qHTS of pediatric cancer cell lines to identify multiple opportunities for drug repurposing: Confirmatory screen for OHS-50 cells (AID 1347128);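 note: compound exposure lasted 48 h at 37 degrees C; nearly all actives have a fitted effect of over 55% in size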
Procedure, shortened: as §1

[16] = qHTS of pediatric cancer cell lines to identify multiple opportunities for drug repurposing: Confirmatory screen for Rh30 cells (AID 1347126); note: nearly all actives have a fitted effect of over 55% in size
Procedure, shortened: as §1

[17] = ZIKV-mCherry secondary qHTS for Zika virus inhibitors (AID 1347158)
Procedure, shortened: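 This orthogonal imaging screen measured ZIKV-mCherry infection of Vero cells exposed to compound, MOI 1, 48-72 h. Percent infection came from segmented nuclei scored mCherry-positive above 3 SD of negative controls.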

Measured: Potency
Potency is the fitted concentration of half-maximal effect.

O=C(Nc1cc(C(F)(F)F)cc(C(F)(F)F)c1)c1cc(Cl)ccc1O
inactive: [9]
active: [1] 2.93 µM | [2] 0.928 µM | [3] 2.33 µM | [4] 3.69 µM | [5] 1.65 µM | [6] 3.72 µM | Furin (Homo sapiens) 55.5 µM | [7] 49.4 µM | [8] 49.4 µM | [10] 4.94 µM | [11] 2.82 µM

COc1cc(Nc2ncc(F)c(Nc3ccc4c(n3)N(COP(=O)(O)O)C(=O)C(C)(C)O4)n2)cc(OC)c1OC
active: [1] 5.85 µM | [2] 2.33 µM | [12] 4.14 µM | [13] 3.29 µM | [14] 16.5 µM | [5] 7.37 µM | [15] 5.22 µM | [6] 2.35 µM

CNC(=O)c1ccc(N2C(=S)N(c3cnc(C#N)c(C(F)(F)F)c3)C(=O)C23CCC3)cc1F
not listed: Furin (Homo sapiens) | [7] | [8] | [10] | [17]
inactive: all other assays above

COC(=O)[C@]12CCC(C)(C)C[C@@H]1[C@@H]1C(=O)C=C3[C@@]4(C)C=C(C#N)C(=O)C(C)(C)[C@@H]4CC[C@@]3(C)[C@]1(C)CC2
active: [1] 3.29 µM | [2] 4.65 µM | [3] 7.37 µM | [13] 2.33 µM | [14] 1.65 µM | [4] 5.22 µM | [5] 3.69 µM | [15] 5.22 µM | [6] 2.09 µM

CNC(=O)c1ccccc1Nc1nc(Nc2ccc(N3CCOCC3)cc2OC)ncc1Cl
inactive: [3] | [9] | [11]
active: [1] 0.827 µM | [2] 0.261 µM | [13] 0.928 µM | [14] 0.827 µM | [4] 4.14 µM | [5] 1.47 µM | [15] 2.93 µM | [6] 1.18 µM

CCN1CCN(Cc2ccc(-c3cc4c(N[C@H](C)c5ccccc5)ncnc4[nH]3)cc2)CC1
active: [1] 0.759 µM | [2] 13.5 µM | [3] 42.7 µM | [12] 12 µM | [13] 1.51 µM | [14] 21.4 µM | [4] 33.9 µM | [16] 15.1 µM | [5] 4.27 µM | [15] 4.79 µM | [6] 10.8 µM | Furin (Homo sapiens) 27.8 µM | [7] 44.1 µM | [8] 49.4 µM | [9] 17.1 µM

COc1cccc2c(NCc3ccccc3)nc(-n3c(N)nc4ccccc43)nc12
inactive: [9]
active: [1] 7.37 µM | [2] 5.85 µM | [3] 9.27 µM | [13] 0.208 µM | [16] 0.0465 µM | [5] 9.27 µM | [15] 8.27 µM | [6] 8.33 µM | [11] 50.1 µM

O=C(Nc1ncc(-c2cc(C(F)F)nn2-c2c(Cl)cccc2Cl)s1)C1CC1
inactive: [11]
active: [1] 0.369 µM | [2] 0.329 µM | [12] 1.04 µM | [13] 0.928 µM | [14] 0.827 µM | [16] 13.1 µM | [5] 0.465 µM

C[C@@]12O[C@@H](C[C@]1(O)CO)n1c3ccccc3c3c4c(c5c6ccccc6n2c5c31)CNC4=O
active: [1] 0.657 µM | [2] 1.47 µM | [3] 18.5 µM | [12] 0.737 µM | [13] 8.27 µM | [4] 3.69 µM | [16] 2.33 µM | [5] 1.31 µM | [15] 4.65 µM | [6] 5.26 µM | Furin (Homo sapiens) 7.62 µM | [7] 24.1 µM | [8] 24.1 µM | [9] 21.5 µM | [17] 8.91 µM

CC(C)c1cnn2c(NCc3ccccc3)cc(N[C@@H](CO)[C@H](O)CO)nc12
inactive: [3] | [9] | [11]
active: [1] 0.522 µM | [2] 0.827 µM | [12] 0.465 µM | [13] 0.737 µM | [14] 0.737 µM | [5] 0.585 µM | [15] 0.522 µM | [6] 0.332 µM

COC(=O)c1ccc2c(C(=Nc3ccc(N(C)C(=O)CN4CCN(C)CC4)cc3)c3ccccc3)c(O)[nH]c2c1
inactive: [3] | [9] | [11]
active: [1] 18.5 µM | [2] 3.29 µM | [13] 8.27 µM | [4] 26.1 µM | [16] 16.5 µM | [15] 14.7 µM

CCCCc1nc2cc(C=CC(=O)NO)ccc2n1CCN(CC)CC
inactive: [9]
active: [1] 1.31 µM | [2] 1.31 µM | [12] 1.85 µM | [13] 1.31 µM | [14] 2.33 µM | [4] 1.47 µM | [5] 2.61 µM | [6] 3.32 µM

Cc1cc(C(=O)N2CCN(c3cccc(Cl)c3)CC2)n(-c2ccccc2)n1
active: [1] 2.61 µM | [2] 1.65 µM | [12] 3.29 µM
inactive: [3] | [6] | [9]
